About 79,000 compounds went through this panel and 15% of them were active in at least one assay; those are over-represented in the sample as a whole. The source made the active and inactive calls. Rule as the data show it: active = growth inhibition above about 70%; inactive = the rest.
Tests used:
[1] = NCI Yeast Anticancer Drug Screen. Data for the rad50 strain (AID 155);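 also: 0% = growth of vehicle-only cultures of the same strain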; conditions: S. cerevisiae rad50 strain growth inhibition, hits give high values
Outline: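 Inhibition values express reduced yeast growth in compound-treated cultures relative to vehicle-treated controls.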

[2] = NCI Yeast Anticancer Drug Screen. Data for the mec2-1 strain (AID 157); conditions: S. cerevisiae mec2-1 strain, hits give high values
Outline: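 Readout is yeast growth inhibition, normalised to vehicle-treated controls, in the mec2-1 strain exposed to compound.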

[3] = NCI Yeast Anticancer Drug Screen. Data for the sgs1 mgt1 strain (AID 161);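 also: 0% = growth of cultures given vehicle only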; conditions: S. cerevisiae sgs1 mgt1 strain, hits give high values
Outline: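 Percent growth inhibition was derived by comparing compound-exposed mutant yeast with vehicle-exposed cultures. The strain carries alterations in DNA damage repair.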

[4] = NCI Yeast Anticancer Drug Screen. Data for the cln2 rad14 strain (AID 165);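 also: 0% = growth equal to vehicle treated cultures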; conditions: S. cerevisiae cln2 rad14 strain, hits give high values
Outline: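 Relative to vehicle controls, growth inhibition of compound-treated cln2 rad14 yeast was recorded.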

[5] = NCI Yeast Anticancer Drug Screen. Data for the bub3 strain (AID 167); conditions: S. cerevisiae bub3 mutant strain, hits give high values
Outline: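 Steps: expose the mutant yeast strain to compound; grow alongside vehicle-treated cultures; measure growth; express inhibition against the vehicle cultures.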

[6] = NCI Yeast Anticancer Drug Screen. Data for the mlh1 rad18 strain (AID 175); conditions: S. cerevisiae mlh1 rad18 strain growth inhibition, hits give high values
Outline: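 Test agents were incubated with a yeast strain of defined genotype (DNA damage repair defect). Inhibition of growth was derived by comparison with vehicle-exposed cultures.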

[7] = at 5.0 µM (retest, dose inferred, filed as 0.5)
[8] = at 50.0 µM (retest, dose inferred, filed as 5.0)

Measured: growth inhibition

Clc1cc[c]([Sn]([O][Sn]([c]2ccc(Cl)cc2)([c]2ccc(Cl)cc2)[c]2ccc(Cl)cc2)([c]2ccc(Cl)cc2)[c]2ccc(Cl)cc2)cc1
active: [1]; [7] 98% | [1]; [8] 95% | [1]; at 50.0 µM 97.5% | [2]; [7] 99% | [2]; [8] 98% | [2]; at 50.0 µM 99.3% | [3]; [7] 99% | [3]; [8] 98% | [3]; at 50.0 µM 96.6% | [4]; [7] 99% | [4]; [8] 96% | [4]; at 50.0 µM 79.5% | [5]; [7] 98% | [5]; [8] 97% | [5]; at 50.0 µM 88.8% | [6]; [7] 99% | [6]; [8] 97% | [6]; at 50.0 µM 98.3%

NNc1cc(Cl)ccc1Cl
active: [1]; [7] 73% | [1]; [8] 93% | [1]; at 50.0 µM 90.7% | [2]; [7] 91% | [2]; [8] 99% | [2]; at 50.0 µM 91.8% | [3]; [8] 98% | [3]; at 50.0 µM 94% | [4]; [7] 80% | [4]; [8] 98% | [4]; at 50.0 µM 91.8% | [5]; [7] 89% | [5]; [8] 99% | [5]; at 50.0 µM 91.5% | [6]; [8] 100% | [6]; at 50.0 µM 90.7%
inactive: [3]; [7] 57% | [6]; [7] 55%

Cc1ccc(S(=O)(=O)OCC(/C=N/NC(N)=O)OCOC(C)/C=N/NC(N)=O)cc1 (configuration not stated)
active: [2]; at 50.0 µM 99.2%
inactive: [1]; [7] -2% | [1]; [8] -7% | [1]; at 50.0 µM 14.8% | [2]; [7] 0% | [2]; [8] -5% | [3]; [7] -4% | [3]; [8] -8% | [3]; at 50.0 µM 1.95% | [4]; [7] 1% | [4]; [8] -8% | [4]; at 50.0 µM 46.8% | [5]; [7] 1% | [5]; [8] -2% | [5]; at 50.0 µM -1.4% | [6]; [7] 1% | [6]; [8] -3% | [6]; at 50.0 µM 19.1%

CC(/C=C1\C(=O)N(C)C(CC(C)C(Cl)(Cl)Cl)C(=O)N1C)C(Cl)(Cl)Cl (configuration not stated)
active: [1]; [8] 78% | [2]; [8] 74% | [3]; [8] 76% | [4]; [8] 74% | [5]; [8] 79% | [6]; [8] 79% | [6]; at 50.0 µM 70.7%
inactive: [1]; [7] 6% | [1]; at 50.0 µM 62.8% | [2]; [7] 7% | [2]; at 50.0 µM 30.8% | [3]; [7] 4% | [3]; at 50.0 µM 57.7% | [4]; [7] 25% | [4]; at 50.0 µM 38.5% | [5]; [7] 28% | [5]; at 50.0 µM 36.2% | [6]; [7] 13%

CN1C(=O)C23SSC1(C)C(=O)N2c1ccccc1C3(C)C (configuration not stated)
active: [1]; [7] 97% | [1]; [8] 99% | [1]; at 50.0 µM 99% | [2]; [7] 98% | [2]; [8] 96% | [2]; at 50.0 µM 99.6% | [3]; [7] 99% | [3]; [8] 100% | [3]; at 50.0 µM 98% | [4]; [7] 98% | [4]; [8] 99% | [4]; at 50.0 µM 99.3% | [5]; [7] 98% | [5]; [8] 99% | [5]; at 50.0 µM 99.2% | [6]; [7] 99% | [6]; [8] 99% | [6]; at 50.0 µM 99.3%

Nc1ccc(/C=C2/c3ccccc3-c3nc4ccccc4cc32)cc1
inactive: [1]; [7] 3% | [2]; [7] 0% | [2]; [8] 63% | [2]; at 50.0 µM 15.6% | [3]; [7] -4% | [3]; at 50.0 µM 59.9% | [4]; [7] -4% | [4]; [8] 33% | [4]; at 50.0 µM 5% | [5]; [7] -1% | [5]; [8] 57% | [5]; at 50.0 µM 6.8% | [6]; [7] 1% | [6]; at 50.0 µM 52.1%
active: [1]; [8] 87% | [1]; at 50.0 µM 78.9% | [3]; [8] 77% | [6]; [8] 85%

CCOC(=O)Nc1c(F)cc(F)cc1F
inactive: [1]; [7] 0% | [1]; [8] 0% | [1]; at 50.0 µM 8.65% | [2]; [7] -32% | [2]; [8] 1% | [2]; at 50.0 µM 5.6% | [3]; [7] 1% | [3]; [8] -1% | [3]; at 50.0 µM -7.55% | [4]; [7] -2% | [4]; [8] -4% | [4]; at 50.0 µM 45.2% | [5]; [7] -5% | [5]; [8] -2% | [5]; at 50.0 µM 4.25% | [6]; [7] 2% | [6]; [8] 0% | [6]; at 50.0 µM -0.05%

Cc1ccc2c(c1)-c1cc(C)ccc1C2(O)c1ccccc1
active: [1]; [8] 83% | [1]; at 50.0 µM 99% | [2]; at 50.0 µM 97.9% | [3]; [8] 89% | [3]; at 50.0 µM 93.7% | [4]; [8] 79% | [4]; at 50.0 µM 97.2% | [5]; [8] 95% | [5]; at 50.0 µM 96.7% | [6]; [8] 95% | [6]; at 50.0 µM 99.2%
inactive: [1]; [7] 3% | [2]; [7] 14% | [2]; [8] 66% | [3]; [7] 6% | [4]; [7] -7% | [5]; [7] 3% | [6]; [7] -6%

NC(=S)Nc1cccc(C(F)(F)F)c1
inactive: [1]; [7] -14% | [2]; [7] -20% | [3]; [7] -10% | [4]; [7] -45% | [5]; [7] -24% | [6]; [7] -19%
active: [1]; [8] 92% | [1]; at 50.0 µM 99.2% | [2]; [8] 95% | [2]; at 50.0 µM 99.2% | [3]; [8] 92% | [3]; at 50.0 µM 99.2% | [4]; [8] 92% | [4]; at 50.0 µM 98.9% | [5]; [8] 94% | [5]; at 50.0 µM 98.9% | [6]; [8] 93% | [6]; at 50.0 µM 98.9%
